TEAD-YAP inh: TEAD-YAP interaction inhibition | HEK-TIYL cells, TEAD-Gal4/YAP UAS-luciferase luminescence | 640,000 compounds, 1.4% hits | inhibition, % at 9.12 µM | AID 1259422; in the data active = inhibition above about 32%;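 note: 0% = median of test compound wells and 100% = reference inhibitor wells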
GPR151 ag: activators of human GPR151; activation, % at 11.2 µM; PathHunter beta-arrestin GPR151 cells, luminescence; 650,000 compounds, 1% hits; in the data active = activation above about 4.9%;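 note: 0% = median of compound wells and 100% = cells with positive control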
FBW7 activator: human FBW7 E3 ligase activation, primary screen | AlphaScreen FBW7–phospho-cyclin E peptide binding, activator screen | normalized activity (activation), % at 26.1 µM | 650,000 compounds, 0.13% hits; in the data active = normalized activity above about 1.9%;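 note: purified mutant Fbw7 with reduced substrate affinity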
MITF primary: blocks human microphthalmia-associated transcription factor | O75030 | inhibition, % at 2.6 µM | 650,000 compounds, 0.91% hits | AlphaScreen MITF homodimerization, bead proximity signal; in the data active = inhibition above about 50%;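 note: 0% = vehicle wells with protein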
Target sequence (O75030 whole entry, looked up): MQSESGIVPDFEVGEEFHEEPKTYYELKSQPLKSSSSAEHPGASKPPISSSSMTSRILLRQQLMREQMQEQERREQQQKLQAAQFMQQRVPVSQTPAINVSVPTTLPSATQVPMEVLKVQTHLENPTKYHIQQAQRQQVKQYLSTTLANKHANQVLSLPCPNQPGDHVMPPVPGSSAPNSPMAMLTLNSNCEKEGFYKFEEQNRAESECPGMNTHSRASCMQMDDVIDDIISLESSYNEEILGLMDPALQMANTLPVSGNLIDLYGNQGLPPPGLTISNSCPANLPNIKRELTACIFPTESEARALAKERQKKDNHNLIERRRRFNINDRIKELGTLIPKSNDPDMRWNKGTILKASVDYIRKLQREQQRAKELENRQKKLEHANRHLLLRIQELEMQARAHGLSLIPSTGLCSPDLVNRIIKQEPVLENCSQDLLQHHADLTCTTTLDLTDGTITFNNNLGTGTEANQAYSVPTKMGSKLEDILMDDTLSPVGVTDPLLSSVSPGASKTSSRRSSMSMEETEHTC
GPR151 conf act: confirmation of human GPR151 activators | shares compounds with GPR151 ag | GPR151 PathHunter beta-arrestin cells, luminescence, 90 min; % of EA-reagent control over plate median | activation, % at 11.2 µM | 6,700 tested, under 10 active | AID 1508609;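 active = mean percent activation across replicates above the confirmation screen cutoff of 4.91%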
GPR119 counter: counter-screen for GPR151 activators: effect on human GPR119. GPR119 PathHunter beta-arrestin cells, luminescence, 90 min; 0 = compound-well median, 100 = enzyme-acceptor control. AID 1508611. shares compounds with GPR151 ag. activation, % at 11.2 µM. 6,700 compounds, 0.3% hits;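 active = mean percent activation in the counterscreen above 29.09%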;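 note: counterscreen on off-target GPR119 to flag nonselective hits from the GPR151 activator screen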
* = called active by the depositor; . = not tested or not shown; ! = not confirmed by another sample. The list is not random: actives were taken first. Their share in the collection is about 3.5%.

SMILES	TEAD-YAP inh	GPR151 ag	FBW7 activator	MITF primary	GPR151 conf act	GPR119 counter
CCc1nc(NN)c2nnn(Cc3ccccc3Cl)c2n1	0.3	-0.3	0.1	-20.9	.	.
CCn1c2ccccc2c2cc(/C=N/n3cn[nH]c3=S)ccc21	21.8	5.0*	0.2	8.4	-1.1	-8.3
CN(c1ccc(C(=O)N2CCCC2)cc1)S(=O)(=O)c1ccc(Cl)cc1	0.6	6.6*	0.1	9.9	-0.9	-15.5
CCCC(=O)Nc1ccccc1NC(=O)Cc1ccc(OC)cc1	-0.5	5.4*	0.0	15.9	-0.3	-12.1
COc1ccc2c(=O)c(-c3ccc4c(c3)OCCCO4)coc2c1	-22.7	-1.1	0.2	18.4	.	.
COc1cccc(N2C(=O)NC(=O)/C(=C/c3ccc(O)c(O)c3)C2=O)c1	-3.5	5.1*	-0.1	-24.0	1.3	4.8
O=C1CSC(c2cccc([N+](=O)[O-])c2)N1Cc1ccccc1 (configuration not stated)	-9.6	10.2*	-0.1	15.3	0.6	5.3
O=S(=O)(CCOc1nc2cc(Cl)ccc2cc1CNC1CCOC1)c1ccccc1 (configuration not stated)	1.2	6.8*	-0.2	13.6	0.3	12.4
N#C/C(=C\c1ccc(OCC(=O)O)cc1)C(N)=S	-6.3	6.4*	0.5	4.4	-0.3	-5.0
COc1ccc(Cl)cc1NC(=O)CCc1nnc2ccc(N3CCN(C)CC3)nn12	-1.7	5.1*	-0.1	-10.9	0.1	2.4
C[C@@H](OCc1ccccc1)[C@@H]1NC(=O)[C@H]2CN(C(=O)c3cc(F)c(F)cc3F)CCN2C1=O	11.3	0.4	0.8	18.1	.	.
O=C(Nc1ccccc1F)C1CCCN(c2nnc(N3CCCC3=O)s2)C1 (configuration not stated)	2.6	5.0*	-0.4	8.6	-1.2	-9.3
O=C1CCCN1CCn1cnc2c(Nc3ccc(N4CCOCC4)cc3)nc(Nc3ccc(-n4ccnc4)cc3)nc21	-3.5	5.9*	-0.3	-1.8	0.0	-8.1
CC1CN(C(=O)CN2C(=O)NC3(CCc4ccccc43)C2=O)CC(C)O1 (configuration not stated)	0.0	-0.5	-0.1	1.7	.	.
CS(=O)(=O)N1CCN(C(=O)c2ccncc2)CC1	6.0	5.6*	0.0	0.9	-0.5	2.2
CCN1/C(=C/C=C/c2cc[n+](CC)c3ccccc23)C=Cc2ccccc21	8.8	0.0	0.2	5.2	.	.
COCCCN1C(=O)C(=O)/C(=C(\O)c2ccccc2)C1c1ccc(C(C)C)cc1 (configuration not stated)	9.0	5.3*	0.0	4.6	-0.7	-4.5
Cc1ccc(-c2c(Nc3ccccc3F)c(=O)c2=O)cc1C	49.2*	5.8*	0.1	3.4	0.1	4.0
CCN(CC)c1nc(C)nc2sc(C(=O)N3CCN(c4cccc(Cl)c4)CC3)c(C)c12	8.5	0.4	-0.1	4.0	.	.
CCOC(=O)c1c(NC(=O)CSc2nnc(CNC(=O)COc3ccc(Cl)cc3)n2-c2ccccc2OC)sc2c1CCCC2	1.3	1.7	0.1	-11.1	.	.
Cc1ccc(/C=N/Nc2nnc(Cc3ccccc3)c(=O)[nH]2)o1	6.8	0.8	-0.2	11.7	.	.
O=C1NC2(CCc3ccccc3C2)C(=O)N1CN1CCN(Cc2ccc3c(c2)OCO3)CC1 (configuration not stated)	8.6	8.3*	-0.1	5.2	-0.4	-1.0
CC(=O)Nc1ccc(Nc2c(-c3ccc4c(c3)OCC(=O)N4)c(=O)c2=O)cc1	3.6	8.7*	-0.1	-5.5	-0.4	-0.7
CCCCN(CCCC)c1nc(C)cc(=O)[nH]1	5.4	5.1*!	-0.1	-4.6	0.1	-1.1
O=C(O)CCC(=O)Nc1ccc(Cl)c(C(=O)O)c1	8.6	-1.0	0.0	5.8	.	.
SMILES	TEAD-YAP inh	GPR151 ag	FBW7 activator	MITF primary	GPR151 conf act	GPR119 counter
O=C(NNC(=O)c1ccccc1F)c1ccc(Cl)nc1	-14.6	4.9*	0.0	7.5	0.0	-0.1
CC(C)(C)OC(=O)N1CCN(c2nccc(-c3ccc(-c4ccc(Cl)cc4)s3)n2)CC1	.	5.3*	.	.	-0.4	6.7
Cc1cc(C)c(NC(=O)/C(C#N)=C\c2ccco2)c(C)c1	4.8	6.3*	0.1	-15.8	-0.7	-0.8
O=C(CCc1ccccc1)NCC1CCC2(CCN(C(=O)c3ccncc3)CC2)O1 (configuration not stated)	5.0	1.6	-0.3	6.2	.	.
COc1cccc(C(=O)N2c3ccccc3NC(=O)CC2C)c1 (configuration not stated)	9.0	-1.2	0.2	7.3	.	.
C[C@H](O)[C@H]1NC(=O)[C@H]2CN(C(=O)c3ccc4ccccc4c3)CCN2C1=O	6.5	6.2*	0.1	-1.6	1.2	13.4
CN1C(=O)/C(=C/c2ccc(C(=O)N3CCN(c4ccccn4)CC3)cc2)Oc2ccccc21	-2.0	-0.3	0.4	11.3	.	.
O=C1OC(c2cccs2)=N/C1=C\c1ccc(N2CCCC2)c([N+](=O)[O-])c1	-19.4	-0.5	0.0	-4.2	.	.
C=CCNc1cc(-c2ccccc2)nc2ncnn12	-3.4	-0.1	-0.1	-2.1	.	.
CCC(Sc1nc2cc3c(cc2c(=O)n1CCCCCC(=O)NCc1ccc(OC)cc1)OCO3)C(=O)NCc1ccco1 (configuration not stated)	0.0	5.0*	0.0	0.1	-0.6	-3.0
O=[N+]([O-])c1ccccc1CN1CCc2ccccc2C1	11.4	1.6	-0.2	21.0	.	.
COC(=O)c1ccc(/C=C/C(=O)c2ccc(OC)c(OC)c2)cc1	-8.4	-0.3	-0.2	-1.5	.	.
COc1ccccc1N(CC(=O)NC(C(C)C)C(C)C)S(C)(=O)=O	-2.7	-0.1	-0.1	-7.7	.	.
CC(=O)Nc1ccc(S(=O)(=O)N(C)Cc2ccccc2)cc1	0.5	1.0	0.1	-11.4	.	.
c1ccc(-n2cnc3c(NC4CC4)nc(Nc4ncccn4)nc32)cc1	23.3	-0.3	0.1	-7.4	.	.
N#C/C(=C/c1ccc(F)cc1)c1ccc(C#N)cc1	-8.2	8.3*	0.2	10.1	0.3	0.6
Cc1ccc(N2C(=O)NC(=O)/C(=C/c3ccc(C(=O)O)cc3)C2=O)cc1	-6.3	0.2	0.0	-9.9	.	.
O=C(NCC1CCC2(CCN(C(=O)c3ccncc3)CC2)O1)c1ccc2[nH]ccc2c1 (configuration not stated)	4.9	8.0*	0.0	-4.8	-0.5	11.7
O=C1c2c(O)cc(O)cc2O[C@H](c2ccc(O)c(O)c2)[C@H]1O	-12.6	1.2	-0.2	-0.5	.	.
